Test results taken from PubChem BioAssay AID1159580 (chemical genetic matrix, 2015).
Values joined by “and” are separate entries in the source; they are usually repeats but may differ in a detail not shown here. Equal entries are not always repeated. About 2,000 (36%) of roughly 5,500 compounds were called active. Another 18% or so got no clear call; they are omitted. No stated cut-off is given here; in the data, active means normalized growth mostly below about 0.91 (no sharp cut-off); inconclusive means no clear call, values can overlap the other calls; inactive means mostly above about 0.92. Some of the results follow.

Experiment: chemical genetic growth profiling, strain panel (AID 1159580);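 further: tested at 20 µM; growth read once vehicle control cultures reached saturation at 30 °C; 1 = growth at the plate median or of vehicle wells; lower values mean less growth of the strain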
Details: S. cerevisiae deletion strains, growth OD

Measured: normalized growth

CC1(C)S[C@@H]2[C@H](NC(=O)COc3ccccc3)C(=O)N2[C@H]1C(=O)O
inactive: locus YAL013W, strain DEP1, hits give low values 1 | locus YAL021C, strain ccr4, hits give low values 1.01 | locus YAL026C, strain drs2, hits give low values 1 | locus YAL030W, strain snc1, hits give low values 0.989 | locus YBL061C, strain skt5, hits give low values 0.985 | locus YBR009C, strain hhf1, hits give low values 1.01 | locus YBR021W, strain FUR4, hits give low values 1.02 | locus YBR023C, strain chs3, hits give low values 0.996 | locus YBR171W, strain sec66, hits give low values 0.969 | locus YBR229C, strain ROT2, hits give low values 1 | locus YBR231C, strain swc5, hits give low values 0.975 | locus YBR279W, strain paf1, hits give low values 0.999 | locus YCL011C, strain gbp2, hits give low values 1 | locus YCL016C, strain dcc1, hits give low values 1.02 | locus YCL029C, strain bik1, hits give low values 1.04 | locus YCL069W, strain vba3, hits give low values 0.993 | locus YCR088W, strain abp1, hits give low values 0.997 | locus YDL005C, strain med2, hits give low values 0.994 | locus YDL035C, strain GPR1, hits give low values 1.01 | locus YDL040C, strain nat1, hits give low values 0.993 | locus YDL074C, strain BRE1, hits give low values 1.01 | locus YDL101C, strain DUN1, hits give low values 1.01 | locus YDL134C, strain PPH21, hits give low values 1.01 | locus YDL185W, strain tfp1, hits give low values 1.01 | locus YDL192W, strain arf1, hits give low values 1.03 | locus YDR001C, strain nth1, hits give low values 0.99 | locus YDR069C, strain doa4, hits give low values 0.98 | locus YDR101C, strain arx1, hits give low values 1.02 | locus YDR137W, strain rgp1, hits give low values 0.975 | locus YDR150W, strain NUM1, hits give low values 0.999 | locus YDR159W, strain sac3, hits give low values 1 | locus YDR162C, strain NBP2, hits give low values 1.01 | locus YDR195W, strain ref2 0.955 | locus YDR297W, strain sur2, hits give low values 0.991 | locus YDR318W, strain mcm21, hits give low values 1.02 | locus YDR334W, strain swr1, hits give low values 0.993 | locus YDR335W, strain msn5, hits give low values 0.986 | locus YDR388W, hits give low values 1.02 | locus YDR392W, strain spt3, hits give low values 1.03 | locus YDR502C, strain sam2, hits give low values 1.03 | locus YEL003W, strain gim4, hits give low values 0.997 | locus YEL037C, strain rad23, hits give low values 0.992 | locus YEL061C, strain CIN8 (second series), hits give low values 0.986 | locus YEL061C, strain CIN8, hits give low values 1 | locus YER015W, strain faa2, hits give low values 0.999 | locus YER016W, strain bim1, hits give low values 1 | locus YER110C, hits give low values 1.02 | locus YER111C, strain swi4, hits give low values 0.99 | locus YER155C, strain BEM2 (second series), hits give low values 0.977 | locus YER155C, strain BEM2, hits give low values 0.999 | locus YER167W, strain BCK2, hits give low values 1 | locus YFR010W, strain ubp6, hits give low values 0.98 | locus YGL078C, strain dbp3, hits give low values 1.02 | locus YGL086W, strain mad1, hits give low values 1.01 | locus YGL167C, strain pmr1, hits give low values 0.996 | locus YGL173C, strain kem1, hits give low values 0.991 | locus YGL227W, strain vid30, hits give low values 0.984 | locus YGL240W, strain doc1, hits give low values 0.976 | locus YGL248W, strain PDE1, hits give low values 1.01 | locus YGL253W, strain hxk2, hits give low values 0.998 | locus YGR078C, strain PAC10, hits give low values 1.01 | locus YGR135W, strain pre9, hits give low values 1.02 | locus YGR229C, strain SMI1, hits give low values 1.01 | locus YGR252W, strain gcn5, hits give low values 1.02 | locus YHR013C, strain ard1, hits give low values 1 | locus YHR027C, strain rpn1, hits give low values 1.01 | locus YHR030C, strain SLT2, hits give low values 1.01 and 0.967 | locus YHR079C, strain IRE1 (second series), hits give low values 1.02 | locus YHR079C, strain IRE1, hits give low values 0.98 | locus YHR094C, strain hxt1, hits give low values 1.02 | locus YHR129C, strain ARP1, hits give low values 1 | locus YHR142W, strain chs7, hits give low values 1.01 | locus YHR200W, strain rpn10, hits give low values 1.02 | locus YIL066C, strain RNR3, hits give low values 1.01 | locus YIL073C, strain SPO22, hits give low values 1.07 | locus YIL125W, strain kgd1, hits give low values 1.02 | locus YIR030C, strain dcg1, hits give low values 1.03 | locus YJL092W, strain hpr5, hits give low values 0.976 | locus YJL095W, strain BCK1 (second series), hits give low values 0.99 | locus YJL095W, strain BCK1, hits give low values 1.01 and 0.99 | locus YJL115W, strain asf1, hits give low values 0.988 | locus YJL129C, strain trk1, hits give low values 0.955 | locus YJL134W, strain LCB3, hits give low values 1 | locus YJL154C, strain vps35, hits give low values 0.988 | locus YJL164C, strain tpk1, hits give low values 1.02 | locus YJL166W, strain qcr8, hits give low values 0.953 | locus YJL168C, strain set2, hits give low values 1.02 | locus YJL187C, strain SWE1 (second series), hits give low values 1.01 | locus YJL187C, strain SWE1, hits give low values 0.997 | locus YJR043C, strain POL32, hits give low values 1.01 | locus YJR066W, strain TOR1, hits give low values 0.92
